Laboratory results as given in PubChem BioAssay (NCI).
This is part of a sample that, as a whole, favours compounds with a hit. Of some 83,000 tested, about 20% had one in any assay.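 Assay: single dose, 48 h. Readout: percent growth (0 = no net growth; negative = cell death). Active: <10.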 Activity calls are given as the source filed them.

How the values were obtained:
Assay in all cases: NCI-60 one-dose screen, 48 h (100 = growth as untreated, 0 = no growth, -100 = all killed)
Conditions in all cases: 10 µM unless noted
HCT-15 colon = tested on: HCT-15 colon
HT29 colon = tested on: HT29 colon
SNB-75 CNS = tested on: SNB-75 CNS
SNB-19 CNS = tested on: SNB-19 CNS
U251 CNS = tested on: U251 CNS
PC-3 prostate = tested on: PC-3 prostate
SK-MEL-5 melanoma = tested on: SK-MEL-5 melanoma
UACC-62 melanoma = tested on: UACC-62 melanoma
LOX IMVI melanoma = tested on: LOX IMVI melanoma
SK-MEL-28 melanoma = tested on: SK-MEL-28 melanoma
SK-MEL-2 melanoma = tested on: SK-MEL-2 melanoma
EKVX NSCLC = tested on: EKVX NSCLC
SN12C renal = tested on: SN12C renal
UO-31 renal = tested on: UO-31 renal
TK-10 renal = tested on: TK-10 renal
CAKI-1 renal = tested on: CAKI-1 renal
A498 renal = tested on: A498 renal
CCRF-CEM leukemia = tested on: CCRF-CEM leukemia
MOLT-4 leukemia = tested on: MOLT-4 leukemia
ACHN renal = tested on: ACHN renal

Measured: growth

CC(C)[C@@H]1C=C2CC[C@H]3[C@](C)(CN)CCC[C@]3(C)[C@H]2CC1
active: HT29 colon -34.1% | SK-MEL-28 melanoma -82.1%
inactive: HCT-15 colon 44.5% | SNB-75 CNS 64.8% | SNB-19 CNS 104% | U251 CNS 14% | PC-3 prostate 69.6% | SK-MEL-5 melanoma 69.3% | UACC-62 melanoma 86.3% | LOX IMVI melanoma 43.6% | SK-MEL-2 melanoma 81.7% | EKVX NSCLC 65.6% | SN12C renal 93% | UO-31 renal 68.3% | TK-10 renal 90.8% | CAKI-1 renal 78.7% | A498 renal 66.6% | CCRF-CEM leukemia 71% | MOLT-4 leukemia 49.4%

COc1ccc(-c2cc(-c3cn(-c4cccc(Cl)c4)nc3-c3ccc(OC)cc3)[nH]c(=S)n2)cc1
inactive: HCT-15 colon 95.4% | HT29 colon 20.6% | SNB-75 CNS 102% | SNB-19 CNS 81.6% | U251 CNS 72.6% | PC-3 prostate 67.3% | SK-MEL-5 melanoma 88.5% | UACC-62 melanoma 88% | SK-MEL-28 melanoma 95.5% | SK-MEL-2 melanoma 88.9% | EKVX NSCLC 90.4% | SN12C renal 73.6% | UO-31 renal 84.7% | TK-10 renal 93.8% | CAKI-1 renal 104% | A498 renal 69.3% | CCRF-CEM leukemia 73.6% | MOLT-4 leukemia 42.4%
active: LOX IMVI melanoma 7.63%

Cc1ccc2c(C)c3c(ccc4ccccc43)c[n+]2c1
inactive: HCT-15 colon 95.8% | HT29 colon 88.1% | SNB-75 CNS 65% | SNB-19 CNS 24% | U251 CNS 24.5% | PC-3 prostate 52.9% | UACC-62 melanoma 74.2% | LOX IMVI melanoma 91.9% | SK-MEL-28 melanoma 77.8% | SK-MEL-2 melanoma 98.4% | EKVX NSCLC 44.1% | SN12C renal 26.3% | UO-31 renal 45.9% | ACHN renal 91.7% | CAKI-1 renal 75.9% | A498 renal 89.7% | CCRF-CEM leukemia 57.1% | MOLT-4 leukemia 61.3%
active: SK-MEL-5 melanoma -25.6%

COc1ccc(C2NC(=O)c3cc4c(cc3N2)OCO4)cc1 (stereo unspecified)
active: HT29 colon 5.16% | SNB-75 CNS 5.9% | A498 renal 8.76%
inactive: HCT-15 colon 12.5% | SNB-19 CNS 34% | U251 CNS 17.2% | PC-3 prostate 27.9% | SK-MEL-5 melanoma 11.9% | UACC-62 melanoma 25.3% | LOX IMVI melanoma 39.9% | SK-MEL-28 melanoma 39.8% | SK-MEL-2 melanoma 10.5% | EKVX NSCLC 58.1% | SN12C renal 31.6% | UO-31 renal 67.3% | TK-10 renal 52.8% | CAKI-1 renal 55.2% | CCRF-CEM leukemia 14.8% | MOLT-4 leukemia 16.5%

CN1CCC2(CC1)N=C(SCC(=O)Nc1cnc3ccccc3c1)C(c1ccc(Br)cc1)=N2
inactive: HCT-15 colon 12% | SNB-75 CNS 25.4% | SNB-19 CNS 40.7% | PC-3 prostate 21.3% | EKVX NSCLC 37.9% | SN12C renal 31.1% | A498 renal 44.6%
active: HT29 colon -67.1% | U251 CNS -24.7% | SK-MEL-5 melanoma -96.2% | UACC-62 melanoma -78.9% | LOX IMVI melanoma -78.5% | SK-MEL-28 melanoma -70.1% | SK-MEL-2 melanoma -31.2% | UO-31 renal -12.5% | ACHN renal 5.39% | CAKI-1 renal 8.73% | CCRF-CEM leukemia 4.53% | MOLT-4 leukemia 1.51%

COc1nccc2c(Sc3ccccc3)nc(N)nc12
inactive: HCT-15 colon 100% | HT29 colon 108% | SNB-75 CNS 84.5% | SNB-19 CNS 117% | U251 CNS 110% | PC-3 prostate 84.7% | SK-MEL-5 melanoma 99.2% | UACC-62 melanoma 102% | LOX IMVI melanoma 107% | SK-MEL-28 melanoma 106% | SK-MEL-2 melanoma 101% | EKVX NSCLC 117% | SN12C renal 105% | UO-31 renal 75.3% | TK-10 renal 103% | CAKI-1 renal 106% | A498 renal 76.2% | CCRF-CEM leukemia 97.7% | MOLT-4 leukemia 94.5%

NC(CCC(=O)NC(CS)C(=O)NCC(=O)O)C(=O)O (stereo unspecified)
inactive: HCT-15 colon 101% | HT29 colon 106% | SNB-75 CNS 95.6% | SNB-19 CNS 99% | U251 CNS 106% | PC-3 prostate 81.5% | SK-MEL-5 melanoma 102% | UACC-62 melanoma 96.7% | LOX IMVI melanoma 104% | SK-MEL-28 melanoma 116% | SK-MEL-2 melanoma 100% | EKVX NSCLC 99.8% | SN12C renal 108% | UO-31 renal 85.9% | TK-10 renal 154% | CAKI-1 renal 100% | A498 renal 127% | CCRF-CEM leukemia 121% | MOLT-4 leukemia 102%

CS(=O)(=O)c1ccc(C(=O)Nc2ccc(Cl)c(-c3ccccn3)c2)c(Cl)c1
inactive: HCT-15 colon 22.7% | SNB-75 CNS 14% | SNB-19 CNS 51.1% | U251 CNS 15.5% | SK-MEL-5 melanoma 10.9% | UACC-62 melanoma 19.7% | LOX IMVI melanoma 16% | SK-MEL-28 melanoma 23.2% | EKVX NSCLC 23.5% | SN12C renal 28.2% | UO-31 renal 24.6% | TK-10 renal 11.9% | MOLT-4 leukemia 11.5%
active: HT29 colon -7.2% | PC-3 prostate 7.55% | SK-MEL-2 melanoma -6.37% | CAKI-1 renal -17.6% | A498 renal 6.2%

Cc1c(C(=O)CCl)c(=O)n(-c2ccccc2)n1C
inactive: HCT-15 colon 40% | HT29 colon 36.2% | SNB-75 CNS 76.3% | SNB-19 CNS 94.5% | U251 CNS 65.8% | PC-3 prostate 55.5% | SK-MEL-5 melanoma 87.9% | UACC-62 melanoma 74.1% | LOX IMVI melanoma 62% | SK-MEL-28 melanoma 65% | SK-MEL-2 melanoma 71.4% | EKVX NSCLC 76.8% | SN12C renal 86% | UO-31 renal 64.2% | TK-10 renal 40.1% | CAKI-1 renal 29.8% | A498 renal 77.4% | MOLT-4 leukemia 24.8%

CC(SC(C)C(=O)N/N=C/c1cccc(Cl)c1)C(=O)N/N=C\c1cccc(Cl)c1 (stereo unspecified)
active: LOX IMVI melanoma 7.06%
inactive: HCT-15 colon 86.5% | HT29 colon 79% | SNB-75 CNS 83.7% | SNB-19 CNS 89.5% | U251 CNS 48.2% | PC-3 prostate 53.5% | SK-MEL-5 melanoma 98.2% | UACC-62 melanoma 92.1% | SK-MEL-28 melanoma 117% | SK-MEL-2 melanoma 95.8% | EKVX NSCLC 94.9% | SN12C renal 63.9% | UO-31 renal 90.2% | ACHN renal 44% | CAKI-1 renal 91.6% | A498 renal 102% | CCRF-CEM leukemia 48.6% | MOLT-4 leukemia 68.3%

CN(C)c1ccc(C2(Cl)c3ccccc3N(C)c3ccccc32)cc1
active: U251 CNS 1.47% | PC-3 prostate 7.45%
inactive: HCT-15 colon 64.5% | HT29 colon 12.1% | SNB-75 CNS 71.2% | SNB-19 CNS 45.5% | SK-MEL-5 melanoma 79.9% | UACC-62 melanoma 35.2% | LOX IMVI melanoma 27.6% | SK-MEL-28 melanoma 52.4% | SK-MEL-2 melanoma 61.2% | EKVX NSCLC 47.8% | SN12C renal 19.1% | UO-31 renal 71.8% | TK-10 renal 64.3% | CAKI-1 renal 81.2% | A498 renal 77.2% | CCRF-CEM leukemia 27.7% | MOLT-4 leukemia 49.7%

COc1ccc2nc3ccccc3c(NCc3ccc(C)cc3)c2c1
inactive: HCT-15 colon 11.4% | SNB-75 CNS 46.6% | SNB-19 CNS 29.2% | U251 CNS 15.3% | PC-3 prostate 11.4% | SK-MEL-5 melanoma 34.4% | UACC-62 melanoma 55.7% | SK-MEL-28 melanoma 66.4% | SK-MEL-2 melanoma 70% | EKVX NSCLC 35.2% | SN12C renal 23.6% | UO-31 renal 13.4% | ACHN renal 16.3% | CAKI-1 renal 26.2%
active: HT29 colon 1.23% | LOX IMVI melanoma -6.01% | A498 renal -1.58% | CCRF-CEM leukemia 7.09% | MOLT-4 leukemia 0.305%

Nc1c(N)c2ccccc2c2ccccc12
inactive: HCT-15 colon 111% | HT29 colon 108% | SNB-75 CNS 84.8% | SNB-19 CNS 104% | U251 CNS 106% | PC-3 prostate 89.5% | SK-MEL-5 melanoma 107% | UACC-62 melanoma 95% | LOX IMVI melanoma 101% | SK-MEL-28 melanoma 110% | SK-MEL-2 melanoma 106% | EKVX NSCLC 92.6% | SN12C renal 99.5% | UO-31 renal 69.1% | TK-10 renal 119% | CAKI-1 renal 89% | A498 renal 113% | CCRF-CEM leukemia 104% | MOLT-4 leukemia 100%

Cc1ccccc1Nc1n[nH]c(Cc2ccccc2)n1
inactive: HCT-15 colon 108% | HT29 colon 79.1% | SNB-75 CNS 93.9% | SNB-19 CNS 97.6% | U251 CNS 94.3% | PC-3 prostate 86.5% | SK-MEL-5 melanoma 93.9% | UACC-62 melanoma 98.4% | LOX IMVI melanoma 95.5% | SK-MEL-28 melanoma 113% | SK-MEL-2 melanoma 83.8% | EKVX NSCLC 103% | SN12C renal 104% | UO-31 renal 86% | TK-10 renal 90% | CAKI-1 renal 101% | A498 renal 102% | CCRF-CEM leukemia 97.8% | MOLT-4 leukemia 70.2%

Clc1ccccc1CNc1c2ccccc2nc2ccccc12
inactive: HCT-15 colon 13.6% | SNB-75 CNS 43.1% | SNB-19 CNS 25.8% | U251 CNS 23.2% | PC-3 prostate 17.1% | SK-MEL-5 melanoma 41.8% | UACC-62 melanoma 41% | SK-MEL-28 melanoma 50.5% | SK-MEL-2 melanoma 55.6% | EKVX NSCLC 25.9% | SN12C renal 27.8% | UO-31 renal 17.5% | TK-10 renal 42.5% | CAKI-1 renal 25.2% | CCRF-CEM leukemia 10.7%
active: HT29 colon 5.54% | LOX IMVI melanoma 4.83% | A498 renal -5.85% | MOLT-4 leukemia 5.14%

CC(C)c1ccc(-c2cnc3nonc3n2)cc1
inactive: HCT-15 colon 19.3% | HT29 colon 29.8% | SNB-75 CNS 54.3% | SNB-19 CNS 40.7% | U251 CNS 65.9% | PC-3 prostate 19.3% | SK-MEL-5 melanoma 32.5% | UACC-62 melanoma 14.2% | LOX IMVI melanoma 26.1% | SK-MEL-28 melanoma 73.9% | SK-MEL-2 melanoma 76.4% | EKVX NSCLC 71.9% | SN12C renal 26.2% | UO-31 renal 41.3% | TK-10 renal 47.5% | CAKI-1 renal 60.7% | A498 renal 61.8%
active: CCRF-CEM leukemia 1.81%
